Drawing on PubChem BioAssay (NCI), this text covers growth for 14 compounds.

This is part of a sample that, as a whole, favours compounds with a hit. Of some 83,000 tested, about 20% had one in any assay.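 Assay: single dose, 48 h. Readout: percent growth (0 = no net growth; negative = cell death). Active: <10.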 A number with no mark means an inactive call. The source made the active and inactive calls.

Test systems include RPMI-8226 leukemia; OVCAR-8 ovarian; OVCAR-5 ovarian; OVCAR-4 ovarian; SK-OV-3 ovarian; IGROV1 ovarian; OVCAR-3 ovarian; HS 578T breast; NCI/ADR-RES ovarian.
Assay in all cases: NCI-60 one-dose screen, 48 h (100 = growth as untreated, 0 = no growth, -100 = all killed)
Common to all, as to settings: 10 µM unless noted

`CCCCCCCCC(=O)OCCCC(CCC(CCC1CCCO1)OC(=O)CCCCCCCC)OC(=O)CCCCCCCC` (configuration not stated): the growth was 112% with RPMI-8226 leukemia; 103% with OVCAR-8 ovarian; 99.5% with OVCAR-5 ovarian; 102% in the experiment with OVCAR-4 ovarian; 96.4% with SK-OV-3 ovarian; 107% in the experiment on IGROV1 ovarian. Moreover, the growth in the experiment with OVCAR-3 ovarian was 110%; with HS 578T breast it was 97.1%; in the experiment on NCI/ADR-RES ovarian, 103%.

As for `Nc1cc(-c2ccccc2)ccc1O`, the growth was -11.7% (active) in the experiment on RPMI-8226 leukemia; 62.7% in the experiment with OVCAR-8 ovarian; 104% in the experiment on OVCAR-5 ovarian; 91.4% in the experiment on OVCAR-4 ovarian; 113% with SK-OV-3 ovarian; 115% in the experiment with IGROV1 ovarian. Also, the growth with NCI/ADR-RES ovarian is 88.4%.

Consider `NC(=S)N/N=C\c1nccc2c(N)cccc12`, for which the growth with RPMI-8226 leukemia was 15.5%; in the experiment with OVCAR-8 ovarian, 15.8%; in the experiment with OVCAR-5 ovarian, 48%; in the experiment on OVCAR-4 ovarian, 40.7%; in the experiment on SK-OV-3 ovarian, 16.6%; in the experiment on IGROV1 ovarian, 10.9%. The growth with OVCAR-3 ovarian is 42.6%; with HS 578T breast, 57.6%; with NCI/ADR-RES ovarian, 10.8%.

Take `CCc1oc2ccccc2c1C(=O)c1cc(Br)c(O)c(Br)c1`: the growth in the experiment with RPMI-8226 leukemia was 34.7%; in the experiment with OVCAR-8 ovarian, 79.2%; in the experiment on OVCAR-5 ovarian, 124%; in the experiment with OVCAR-4 ovarian, 67%; in the experiment with SK-OV-3 ovarian, 95.8%; in the experiment on IGROV1 ovarian, 72.2%. The growth was 58.2% in the experiment with OVCAR-3 ovarian and 44.1% with NCI/ADR-RES ovarian.

In the case of `N=C(N)Sc1cccc[n+]1[O-]`, the growth with RPMI-8226 leukemia was 7.12% (active); with OVCAR-8 ovarian, 45.6%; in the experiment with OVCAR-5 ovarian it was 98.2%; with OVCAR-4 ovarian, 15.7%; in the experiment with SK-OV-3 ovarian, 85.3%; in the experiment on IGROV1 ovarian, 46.5%. The growth was 21.7% with OVCAR-3 ovarian, 82.9% in the experiment with HS 578T breast and 53.5% in the experiment with NCI/ADR-RES ovarian.

As to `CCC(C)(O)Cc1ccc(Cl)cc1` (configuration not stated), the growth in the experiment with RPMI-8226 leukemia was 105%; in the experiment with OVCAR-8 ovarian, 108%; in the experiment on OVCAR-5 ovarian, 111%; in the experiment on OVCAR-4 ovarian it was 103%; in the experiment with SK-OV-3 ovarian it was 103%; with IGROV1 ovarian, 114%. Also, the growth was 114% in the experiment on OVCAR-3 ovarian, 108% with HS 578T breast and 111% in the experiment on NCI/ADR-RES ovarian.

Take `O=Nc1ccc2ccccc2c1O`: the growth in the experiment with RPMI-8226 leukemia was 70%; in the experiment with OVCAR-8 ovarian, 6.45% (active); in the experiment with OVCAR-5 ovarian, 81.8%; in the experiment with OVCAR-4 ovarian it was 35.2%; in the experiment on SK-OV-3 ovarian, 95%; with IGROV1 ovarian, 53.2%. Moreover, the growth is 2.86% (active) in the experiment with OVCAR-3 ovarian, 51% in the experiment with HS 578T breast and 6.37% (active) in the experiment on NCI/ADR-RES ovarian.

Take `Oc1cc(Cl)ccc1Cc1ccc(Cl)cc1O`: the growth with RPMI-8226 leukemia is 18.7%; with OVCAR-8 ovarian, 64.6%; with OVCAR-4 ovarian, 30.1%; in the experiment with SK-OV-3 ovarian, 90.8%; in the experiment with IGROV1 ovarian, 82.5%; in the experiment with OVCAR-3 ovarian, 40.2%.

As to `CCCCCCCCCCCC[N+]1(CCCCCCCCCCCC)CCCC(C)C1` (configuration not stated), the growth is -63.1% (active) in the experiment with RPMI-8226 leukemia; -92.1% (active) in the experiment with OVCAR-8 ovarian; -98.3% (active) in the experiment with OVCAR-5 ovarian; -86.3% (active) with OVCAR-4 ovarian; -88.7% (active) in the experiment on OVCAR-3 ovarian; -40.8% (active) in the experiment with HS 578T breast. In addition, the growth with NCI/ADR-RES ovarian is 19.6%.

In the case of `CCOc1ccc2c(c1)/C(=C\C=C\C1CC(C)C3CC(OCC)CCC3N1CC)CC(C)N2CC` (configuration not stated), the growth in the experiment with RPMI-8226 leukemia is -52.2% (active); in the experiment on OVCAR-8 ovarian, 6.8% (active); with OVCAR-4 ovarian, 15.4%; with SK-OV-3 ovarian, 14.9%; in the experiment with IGROV1 ovarian, 32.4%; with OVCAR-3 ovarian it was 8.69% (active). For the same compound, the values for the growth with HS 578T breast and in the experiment with NCI/ADR-RES ovarian were 63.6% and 60.8%, respectively.

Take `CC(=O)Nc1ccc(C(=O)CCl)cc1`: the growth in the experiment with RPMI-8226 leukemia is 25.2%; with OVCAR-8 ovarian, 92.1%; in the experiment on OVCAR-5 ovarian, 94.5%; in the experiment on OVCAR-4 ovarian, 60.6%; in the experiment on IGROV1 ovarian it was 93.2%; in the experiment on OVCAR-3 ovarian, -21.6% (active). For the same compound, the values for the growth in the experiment on HS 578T breast and in the experiment with NCI/ADR-RES ovarian were 19% and 84.5%, respectively.

Consider `Fc1ccc(NCCS)cc1`, for which the growth is 91% in the experiment on RPMI-8226 leukemia; 103% in the experiment with OVCAR-8 ovarian; 102% in the experiment with OVCAR-4 ovarian; 104% with IGROV1 ovarian; 107% with OVCAR-3 ovarian; 115% in the experiment on HS 578T breast. Further, the growth in the experiment with NCI/ADR-RES ovarian is 109%.

Consider `COc1cccc2c1C(=O)c1c(O)c3c(c(O)c1C2=O)C[C@@](O)(C(=O)CO)C[C@@H]3OC1CC(OC(C)=O)C(OC(C)=O)C(C)O1` (some centres not stated), for which the growth with RPMI-8226 leukemia was -43.5% (active); in the experiment with OVCAR-8 ovarian it was 0.76% (active); in the experiment on OVCAR-5 ovarian, 1.32% (active); in the experiment with OVCAR-4 ovarian it was -4.7% (active); with SK-OV-3 ovarian, -10.4% (active); with OVCAR-3 ovarian, -41.2% (active). The growth was -10.9% (active) with HS 578T breast and 2.46% (active) with NCI/ADR-RES ovarian.

As for `COc1cc([C@@H]2c3cc4c(cc3[C@H](OC3OC5COC(c6ccccc6)OC5C(O)C3O)[C@H]3COC(=O)[C@H]23)OCO4)cc(OC)c1OC` (some centres not stated), the growth is -21.4% (active) with RPMI-8226 leukemia; 29.4% with OVCAR-8 ovarian; 38.1% with OVCAR-5 ovarian; 45.3% with OVCAR-4 ovarian; -45.7% (active) in the experiment with IGROV1 ovarian; 61.8% with OVCAR-3 ovarian. Besides, the figures for the growth in the experiment on HS 578T breast and with NCI/ADR-RES ovarian were -30% (active) and -38.9% (active), respectively.
